Screens: PubChem, National Center for Advancing Translational Sciences (NCATS)
This is a sample that favours compounds with a hit; in the whole collection about 2.4% have one here.
AmpC nodet inh: Promiscuous and Specific Inhibitors of AmpC Beta-Lactamase (assay without detergent); P00811; AmpC nitrocefin hydrolysis, absorbance 480 nm, no detergent; Potency, µM (doses to about 28.7 µM), for inactives: top-dose activity change, negative = inhibition; 71,000 tested, 1.8% active; also: % of control where 0% means no effect
Target sequence (P00811 whole entry, looked up): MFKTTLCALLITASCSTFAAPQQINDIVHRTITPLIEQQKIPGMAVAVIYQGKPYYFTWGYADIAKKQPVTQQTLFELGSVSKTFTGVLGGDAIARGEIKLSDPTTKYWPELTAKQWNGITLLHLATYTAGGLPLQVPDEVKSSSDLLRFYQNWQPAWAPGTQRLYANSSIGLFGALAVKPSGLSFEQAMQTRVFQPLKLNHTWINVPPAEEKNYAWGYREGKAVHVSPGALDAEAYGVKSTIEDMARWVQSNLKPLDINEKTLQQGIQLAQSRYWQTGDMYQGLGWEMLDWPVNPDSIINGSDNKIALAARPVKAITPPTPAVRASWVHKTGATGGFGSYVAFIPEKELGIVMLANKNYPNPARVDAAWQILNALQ
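Enzyme, pH 7.0 phosphate. Compound titrations were pre-incubated with AmpC for 15 min at room temperature before nitrocefin (stock 800 uM) addition; product formation was recorded at 480 nm every 20 s for 4 min.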
Prx2 Sm inh: Schistosoma Mansoni Peroxiredoxins (Prx2); Potency, µM; 65,000 tested, 0.07% active; Schistosoma mansoni peroxiredoxin 2 (Prx2); S. mansoni Prx2 activity coupled to TGR/GSH (TGR is thioredoxin glutathione reductase), NADPH fluorescence loss, qHTS
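Purified S. mansoni TGR and Prx2 in pH 7.4 phosphate buffer with EDTA and Tween-20 were preincubated with compounds for 15 min. Further NADPH/GSH was added, then a 2.5 mM H2O2 aliquot initiated turnover, followed kinetically by NADPH fluorescence.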
Anthrax LT inh: qHTS Assay for Anthrax Lethal Toxin Internalization. Cells, anthrax lethal toxin internalization, FRET ratio (460/530). Potency, µM (highest dose often 40 µM), for inactives: top-dose activity change, negative = inhibition, usual class: inhibitors. 70,000 tested, 0.67% active. AID 912, 2007; also: % is scaled to controls: 0 for no effect and ±100 for the full control effect; nearly all actives have a fitted effect of over 50% in size
AmpC det inh: Promiscuous and Specific Inhibitors of AmpC Beta-Lactamase (assay with detergent) | P00811 | purified AmpC, nitrocefin hydrolysis with detergent | Potency, µM (series often up to 28.7 µM), for inactives: top-dose activity change, negative = inhibition | 71,000 tested, 0.09% active | AID 584, 2007; active = well fitted curve in the direction sought with a large enough effect; inconclusive = small, poorly fitted or top-dose-only effect; also: % is scaled to controls: 0 for no effect and ±100 for the full control effect
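E. coli AmpC (5.3 nM) in 20 mM phosphate pH 7.0 with 0.01% Triton X-100, preincubated 15 min RT with compound; nitrocefin (2 uL of 800 uM stock) hydrolysis followed by 480 nm absorbance every 20 s over 4 min.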
* = called active by the depositor; u = inconclusive; x = no result shown; ! = a repeat was not active; [ ] = dose if it differs, or a comment. Unless noted, calls follow the shape of the full dose curve. Potency is read from the fitted curve at half-maximal effect.

SMILES	AmpC nodet inh	Prx2 Sm inh	Anthrax LT inh	AmpC det inh
CN(C)c1ncc2nc(-c3ccccc3)c(=O)n(C3CC3)c2n1	69.9%	>57	u	-0.5%
O=C(Cn1c(=O)oc2cc(S(=O)(=O)N3CCCC3)ccc21)NC1CCCc2ccccc21 (stereo not given)	2µM*	>57	u	12.1%
CCCc1cc(C(=O)Nc2sc3c(c2C(=O)OCC)CCCC3)no1	3.98µM*[single pt active]	>57	-11.8%	8.1%
O=C(Cc1c[nH]c2ccccc12)Nc1nc2ccccc2[nH]1	7.94µM*	>57	-2.1%	1.7%
O=C1CCc2cc(S(=O)(=O)NC(Cc3ccccc3)C(=O)NC3CCCC3)ccc2N1 (stereo not given)	3.98µM*[single pt active]	>57	-16.7%	14.5%
CC(C)CN1CCCC2(CCN(C(=O)c3cc(C(F)(F)F)cc(C(F)(F)F)c3)CC2)C1	126.6%	>57	1.5%	2.4%
Cc1ccn2cc(C(=O)Nc3ccc4c(c3)OCCO4)nc2c1	10.1%	>57	7.94µM*	-3.6%
COC(=O)N1CCC2(CC1)CN(c1ccccn1)C2	-1.6%	>57	5.4%	-0.7%
Cc1cccc(C(=O)O)c1C[C@H]1NCC[C@H]2c3ccccc3N[C@@H]12	5.3%[5.75 µM]	>57	-4.8%[8 µM]	-2.5%[5.75 µM]
CCOC(=O)N1CCC(Nc2c(-c3ccc(C)c(C)c3)c(=O)c2=O)CC1	14.4%	>57	10.4%	-0.6%
Nc1c2c(nc3ccccc13)CCCC2	-13.0%	>57	31.6µM*!	9.1%
Cc1cc(Cl)ccc1OCC(=O)Nc1ccccc1N1CCOCC1	7.7%	>57	15.8µM*	-3.3%
O=C1CCc2cc(S(=O)(=O)NC(Cc3ccccc3)C(=O)NCC3CCCO3)ccc2N1 (stereo not given)	3.98µM*[single pt active]	>57	4.1%	13.3%
COc1ccc(NC(=O)Nc2cccc(C)n2)cc1	3.98µM*[single pt active]	>57	-12.6%	9.7%
N#Cc1cccc(-c2nccc(NCc3ccccc3)n2)c1	18.7%	>57	-8.1%	10.3%
O=C(Cn1c(=O)oc2cc(S(=O)(=O)N3CCCC3)ccc21)Nc1ccc(C(F)(F)F)cc1	10µM*[single pt active]	>57	-17.1%	18.5%
COc1ccc(-c2nc(CS(=O)CC(=O)N3CCCC3)c(C)o2)cc1 (stereo not given)	3.98µM*[single pt active]	>57	15.0%	14.1%
N#Cc1c(N2CCCC2)nc(N)c2c(N)nc(N3CCCC3)cc12	51.4%	>57	-15.3%	8.2%
CC1CCCCN1CCNC(=O)c1cc2c(-c3ccccc3F)nn(C)c2s1 (stereo not given)	3.98µM*[single pt active]	>57	7.94µM*	9.8%
O=C(CSc1nnc(CNc2ccccc2)o1)N1CCc2ccccc21	15.8µM*[single pt active]	>57	0.9%	-0.4%
O=C(O)C[C@H](Cc1ccccc1Cl)C(=O)O	-0.4%[5.75 µM]	>57	0.6%[8 µM]	-7.0%[5.75 µM]
C=CC1=C(C)C2=NC1=CC1=NC(=CC3=NC(=CC4=NC(=C2)C(C)=C4CCC(=O)O)C(CCC(=O)O)=C3C)C(C=C)=C1C.[Zn]	78.0%	>57	15.8µM*	-12.4%
O=C(NCCCN1CCOCC1)c1ccc(CS(=O)(=O)c2c(Cl)cccc2Cl)o1	3.16µM*[single pt active]	>57	-11.8%	17.7%
Cn1nc(-c2ccc(Cl)cc2)c2cc(C(=O)NCC3CCCO3)sc21 (stereo not given)	149.5%	>57	u	7.6%
CCOC(=O)N1CCC(Nc2c(OCC)c(=O)c2=O)CC1	3.98µM*[single pt active]	>57	-7.4%	11.9%
SMILES	AmpC nodet inh	Prx2 Sm inh	Anthrax LT inh	AmpC det inh
O=C(/C=C/N1CCOCC1)c1ccc(-c2ccccc2)cc1	12.6µM*	x	u	-2.2%
CC1CC(C)CN(CCCNC(=O)Cn2ncc3c(=O)oc4ccccc4c32)C1 (stereo not given)	3.16µM*[single pt active]	>57	-5.6%	9.2%
N[C@H](Cn1cc(I)c(=O)[nH]c1=O)C(=O)O	1.6%	>57	u	-3.3%
Nc1nc2ccc(Oc3ccccc3)cc2s1	-13.3%	>57	-21.6%	-2.0%
Cc1ccc(CNC(=O)[C@H](C)[C@@H]2C[C@@]2(C)[C@@H](NC(=O)OCc2ccccc2)c2ccccc2)o1	30.4%	>57	-12.8%	-1.6%
CCN(CCNC(=O)CC1Oc2ccccc2NC1=O)c1ccccc1 (stereo not given)	3.98µM*[single pt active]	>57	-0.1%	12.7%
CCCNC(=O)CS(=O)Cc1nc(-c2cccc(OC)c2)oc1C (stereo not given)	3.98µM*[single pt active]	>57	4.4%	10.4%
CC1CCN(S(=O)(=O)c2ccc(NC(=O)Cn3nnc(-c4ccccc4)n3)cc2)CC1	-12.8%	>57	u	-6.1%
CSc1nnc(Cc2cc(=O)[nH]c(=O)[nH]2)n1-c1cccc(C)c1	-16.1%	>57	-5.9%	6.6%
COc1ccc2[nH]cc(CCNc3nc(-c4ccccc4OC)nc4ccccc34)c2c1	0.2%	>57	u	10.4%
CN1CCN(CCCNC(=O)c2cc3c(-c4ccc(Cl)cc4)nn(C)c3s2)CC1	170.2%	>57	6.31µM*	16.9%
COC(=O)c1ccc(C(NC(=O)OCc2ccccc2)/C(=C/[C@@H](C)C(=O)NCc2ccc(OC)c(OC)c2)c2cccnc2)cc1 (stereo not given in full)	123.8%	x	-1.1%	16.5%
Cc1ccc(NC(=O)c2cc(C)on2)cc1	-14.5%	>57	-25.2%	1.7%
CCOc1ccc(C2C(C#N)=C(N)SC(N)=C2C#N)cc1OCC	5.2%	>57	1.0%	-1.0%
COc1cccc(NC(=O)CN2C(=O)COc3ccc(Cl)cc32)c1	-5.4%	>57	15.8µM*	11.9%
COc1ccccc1S(=O)(=O)Cc1ccc(C(=O)N2CCOCC2)o1	3.16µM*[single pt active]	>57	-0.5%	13.2%
CC(CC(=O)O)(CC(=O)O)c1ccccc1	1.7%[5.75 µM]	>57	3.4%[8 µM]	-5.3%[5.75 µM]
COc1ccc(-c2nc(CS(=O)CC(=O)NCc3ccco3)c(C)o2)cc1 (stereo not given)	3.98µM*[single pt active]	>57	5.0%	9.9%
CCOc1ccccc1CNC(=O)c1cc2occc2n1C	10µM*[single pt active]	>57	-28.1%	u
CCN1CCCC1Cn1c(-c2ccccc2)nc2c(N(CCOC)CCOC)nc(C)nc21 (stereo not given)	90.8%	x	7.8%	14.9%
Cc1noc(NS(=O)(=O)c2ccc(NC(=O)CCn3c(=O)oc4ccccc43)cc2)c1C	-1.6%	u	-9.1%	8.6%
O=c1c(O)c(-c2cc(O)c(O)c(O)c2)oc2cc(O)cc(O)c12	10µM*	>57	u	-1.7%
COC(=O)c1ccc(-c2nn(C)c(=O)c3ccccc23)cc1	3.98µM*[single pt active]	>57	-14.5%	11.2%
Cc1cccc(Nc2cc(Cl)nc(SCC(=O)O)n2)c1C	9.6%[5.75 µM]	>57	6.4%[8 µM]	-2.3%[5.75 µM]
O=C(c1cccc(F)c1)N1CCC2(CCCN(Cc3ccccc3)C2)CC1	13.9%	>57	u	1.9%
SMILES	AmpC nodet inh	Prx2 Sm inh	Anthrax LT inh	AmpC det inh
Cc1ccc([N+](=O)[O-])c(C)c1	-0.9%	x	-7.5%	9.2%
CCOC(=O)N1CCN(c2c(N3CCOCC3)c(=O)c2=O)CC1	3.98µM*[single pt active]	>57	-7.7%	5.9%
CC1CCN(S(=O)(=O)c2ccc3c(c2)oc(=O)n3CC(=O)NCc2ccc3c(c2)OCO3)CC1	3.98µM*	>57	u	4.1%
O=C(NCCc1ccccc1)C1CCCN(S(=O)(=O)c2cccs2)C1 (stereo not given)	3.98µM*[single pt active]	>57	-4.6%	12.3%
Cc1c(C(=O)NCc2ccc3c(c2)OCO3)oc2ccc(S(=O)(=O)N3CCC(C)CC3)cc12	3.6%	>57	-14.3%	-5.4%
Oc1ccc(Cl)cc1Cc1cc(Cl)cc(Cc2cc(Cl)ccc2O)c1O	-18.4%[5.75 µM]	>57	3.98µM*	1.6%[5.75 µM]
